In the library only some 4.8% were active in any assay of this set; here they are far more common.
DAX1 inh-1 – inhibits human nuclear receptor DAX1; P51843; HEK293 Gal4-DAX1 luciferase reporter, luminescence; inhibition, % at 6.75 µM; 0.99% of 340,000 active;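 active = inhibition above the mean over all tested compounds plus 3 SD, cut at about 4.2% in these data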;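 note: inhibition shows as a rise in luminescence from relieved DAX1 repression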
Target sequence (P51843 207-470 limits assumed): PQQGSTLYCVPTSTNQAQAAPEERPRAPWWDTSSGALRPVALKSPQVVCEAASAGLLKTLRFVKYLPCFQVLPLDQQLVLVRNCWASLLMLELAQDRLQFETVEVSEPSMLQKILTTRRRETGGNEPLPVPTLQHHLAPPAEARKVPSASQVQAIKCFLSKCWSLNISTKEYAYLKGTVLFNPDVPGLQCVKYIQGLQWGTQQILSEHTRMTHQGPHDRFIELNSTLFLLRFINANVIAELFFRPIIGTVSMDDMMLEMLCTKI
hgDAF12 agonist – agonists of H. glycines DAF-12 nuclear receptor; 1.8% of 370,000 active; activation, % at 6.8 µM; HEK293 GAL4-hgDAF12 UAS-luciferase reporter, agonist luminescence; normalized to butyrate control;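 active = activation above a cutoff set at the mean of all screened compounds plus 3 SD, cut at about 10% in these data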
SMARCA2 activ – SMARCA2 function activation, primary screen; MG213 cells, MMTV-luciferase reporter, dexamethasone, overnight; activation, % at 9.1 µM; 1% of 370,000 active; AID 652017; in the data active = activation above about 7.8%
ssDAF12 agonist – activates DAF-12 receptor from parasite S. stercoralis; HEK293 ssDAF-12/GRIP1 lit1-tk-luc reporter, luminescence; % of 3 µM dafachronic acid response; activation, % at 6.8 µM; 1% of 370,000 active; AID 652126;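 active = activation above the mean over all tested compounds plus 3 SD, cut at about 0.9% in these data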
hcDAF12 agonist – activates DAF-12 receptor from parasite H. contortus | HEK293 hcDAF-12 lit1-tk-luc reporter, luminescence; 0% DMSO, 100% Δ7-dafachronic acid | 1.4% of 370,000 active | activation, % at 6.8 µM;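 active = activation above the mean of all tested compounds plus 3 SD, cut at about 5.5% in these data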
DAX1 inh-2 – inhibitors of DAX1 repression of SF-1 activated StAR promoter | HEK293T StAR-luciferase reporter, SF-1/DAX-1 repression relief | inhibition, % at 6.8 µM | 1.1% of 370,000 active | AID 652010;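 active = inhibition above the mean over all tested compounds plus 3 SD, cut at about 3.6% in these data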;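 note: higher inhibition means more luminescence from relief of DAX-1 repression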
SMARCA2 act conf – confirmation of SMARCA2 (BRM) function activators | 30% of 3,500 active | MG213 cells, MMTV-luciferase with dexamethasone, luminescence, overnight; MG213 cells expressing E1A, Rb sequestered; DMSO wells 0%, reference activator 100% | AID 652260 | activation, % at 9.1 µM | shares compounds with SMARCA2 activ;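 active = activation above its plate's cutoff, the mean activation of tested wells plus 3 SD, cut at about 7.9% in these data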
GAL4-VP16 Luc – GAL4-VP16 reporter activation counter-screen; shares compounds with SMARCA2 activ; HEK293 GAL4-VP16 pG5luc reporter, luciferase luminescence; scaled: DMSO wells 0%, SAHA wells 100%; activation, % at 9.1 µM; 41% of 3,500 active;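 active = activation above the solvent-only control well mean plus 3 SD, averaged across control plates, cut at about 5.2% in these data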
Large screens that a line does not name were inactive (follow-up assays come after a bar, where shown).

Cc1[nH]c2ccccc2c1/C=N/Nc1nc(N2CCCCC2)nc(N2CCCCC2)n1	none
CC(C)(C)NC(=O)Nc1cccc(Cl)c1Cl	none
COc1cccc(CC(=O)N2CCCC(CO)(Cc3ccc(F)cc3F)C2)c1 (configuration not stated)	none
CCCc1cc(=O)c2ccc(OC/C(C)=N/O)cc2o1	SMARCA2 activ 8.5 | SMARCA2 act conf inactive | GAL4-VP16 Luc inactive
COC(=O)c1ccccc1NC(=O)CN1CCOCC1	none
CCc1nnc(NC(=O)C2CCCN2C(=O)Nc2ccccc2OC)s1 (configuration not stated)	SMARCA2 activ 8.8 | SMARCA2 act conf inactive | GAL4-VP16 Luc inactive
CCOC(=O)CC[C@@H]1CC[C@]2(CCCN(S(=O)(=O)c3ccccc3)C2)O1	none (no result: DAX1 inh-1)
O=C(NCCCN1CCCC1)c1ccc(CS(=O)(=O)c2ccc(Br)cc2)o1	SMARCA2 activ 9.5 | SMARCA2 act conf inactive | GAL4-VP16 Luc inactive
Cn1c(=O)n(CCOc2ccc([N+](=O)[O-])cc2)c2ccccc21	none
O=C(NC1CCCCCCC1)c1ccc(F)cc1	hgDAF12 agonist 11.2, SMARCA2 activ 11.6 | SMARCA2 act conf 12.2 | GAL4-VP16 Luc 7.5
Clc1cccc(-c2nc3c4ccccc4ccn3c2Cc2ccccc2)c1	none (no result: DAX1 inh-1)
CC(=O)c1c(C)[nH]c(-c2ccccc2)nc1=S	SMARCA2 activ 11 | SMARCA2 act conf inactive | GAL4-VP16 Luc inactive
Cc1ccc(-c2nc(-c3cccnc3)no2)c(C)c1	SMARCA2 activ 9.2 | SMARCA2 act conf 19 | GAL4-VP16 Luc 13
CCOC(=O)[C@]12CCC=C1N(Cc1ccccc1)C(=O)[C@H](CC(=O)NCCc1ccccc1OC)C2	SMARCA2 activ 10.4 (no result: DAX1 inh-1) | SMARCA2 act conf inactive | GAL4-VP16 Luc inactive
COC(=O)[C@]12C[C@H](CC(=O)NCc3cccc4ccccc34)C(=O)N(CCC3=CCCCC3)C1=C[C@H](C1CCCC1)O[C@@H]2C	none (no result: DAX1 inh-1)
O=C(N[C@@H](Cc1cccnc1)C(=O)N1CCC[C@H]1C(=O)NC1CCCC1)c1cccs1	none (no result: DAX1 inh-1)
O=C(Nc1ccccc1)c1ccc(Br)o1	none
CCCS(=O)(=O)NC(=O)C1(C)CCN(C(=O)c2nc(C)oc2C)C1 (configuration not stated)	SMARCA2 activ 8.0 (no result: DAX1 inh-1) | SMARCA2 act conf inactive | GAL4-VP16 Luc inactive
CC(CCN1CCC(C(O)(c2ccccc2)c2ccccc2)CC1)Oc1ccccc1C#N (configuration not stated)	none (no result: DAX1 inh-1)
CNc1ccc(/C=C(\C#N)c2ccccn2)cc1[N+](=O)[O-]	SMARCA2 activ 13 | SMARCA2 act conf 13 | GAL4-VP16 Luc 8.0
O=C(NCCc1ccc2c(c1)OCO2)c1cc(-c2ccccc2)c(N2CCOCC2)s1	none (no result: DAX1 inh-1)
Cc1nc(CS(=O)(=O)c2ccccc2)cc(Sc2ccccc2Cl)n1	SMARCA2 activ 8.2 | SMARCA2 act conf inactive | GAL4-VP16 Luc 6.9
CCCCN1CCS(=O)(=O)N(Cc2cn(Cc3ccc(C)cc3)nn2)C(C(=O)OC)C1 (configuration not stated)	none (no result: DAX1 inh-1)
COc1ccc(C(C(=O)N(C)C2CCCC2)N(Cc2ccc(F)cc2)C(=O)c2cc(C)[nH]n2)cc1OC (configuration not stated)	SMARCA2 activ 11 (no result: DAX1 inh-1) | SMARCA2 act conf inactive | GAL4-VP16 Luc inactive
O=C(COc1ccccc1/C=C\c1[nH]c(=O)[nH]c(=O)c1[N+](=O)[O-])Nc1ccccc1	SMARCA2 activ 11 | SMARCA2 act conf 13 | GAL4-VP16 Luc inactive
COc1ccc(/C(N)=N/OC(=O)CC2CCCCC2)cc1OC	none
Cc1ccc(C(=O)N2CCN(Cc3ccc4c(c3)OCO4)CC2)o1	none
COC(=O)c1ccc(-c2ccc(/C=N/N3C(=O)C4C5C=CC(C6CC56)C4C3=O)o2)cc1 (configuration not stated)	SMARCA2 activ 9.0 | SMARCA2 act conf inactive | GAL4-VP16 Luc 5.9
C[C@@H]1[C@@H](c2ccccc2)c2cc3ccccc3nc2-c2nc3ccccc3cc2[C@@H]1C(=O)N1CCCC1	none (no result: DAX1 inh-1)
Oc1ccccc1/C=N/Nc1nccnc1Cl	none
COc1ccc2nc3cc(Cl)ccc3c(Nc3cc(CN4CCCC4)c(O)c(CN4CCCC4)c3)c2n1	SMARCA2 activ 68, DAX1 inh-2 4.3 (no result: DAX1 inh-1) | SMARCA2 act conf 256 | GAL4-VP16 Luc inactive
CC(=O)c1cccc(NC(=S)NC(=O)C(C)C)c1	SMARCA2 activ 8.7 | SMARCA2 act conf inactive | GAL4-VP16 Luc inactive
Cc1nc(COC(=O)c2c(C)nn(-c3ccccc3)c2C)cs1	SMARCA2 activ 9.1 | SMARCA2 act conf 10.4 | GAL4-VP16 Luc inactive
C[C@H]1C(C(=O)N(C)C2CCCCC2)=Cc2c(n(-c3ccc(F)cc3)c(=O)n2CCCOc2ccccc2)C=C1c1ccccc1	none (no result: DAX1 inh-1)
O=S(=O)(c1ccc2nc(Cc3ccccc3)[nH]c2c1)N1CCOCC1	none
O=C(NC1CC1)C1CCN(c2ncccn2)CC1	SMARCA2 activ 9.2 | SMARCA2 act conf inactive | GAL4-VP16 Luc inactive
Cc1cccc2c1ncc1c(=O)n(-c3ccccc3)[nH]c12	SMARCA2 activ 12 | SMARCA2 act conf inactive | GAL4-VP16 Luc 11
COc1ccc(CN2CN3Cc4cc(F)ccc4C3CS2(=O)=O)cc1 (configuration not stated)	none (no result: DAX1 inh-1)
O=C(Nc1ccccc1F)c1csc([C@@H]2C[C@H](O)[C@@H](CO)O2)n1	SMARCA2 activ 10.6 (no result: DAX1 inh-1) | SMARCA2 act conf inactive | GAL4-VP16 Luc inactive
COc1cccc(C2C(C(=O)OC(C)C)=C(C)Nc3ncnn32)c1 (configuration not stated)	SMARCA2 activ 8.2 | SMARCA2 act conf inactive | GAL4-VP16 Luc inactive
COc1cccc(C(=O)COC(=O)c2cccs2)c1	SMARCA2 activ 9.1 | SMARCA2 act conf 12.0 | GAL4-VP16 Luc inactive
COc1ccccc1C(CC(=O)O)NS(=O)(=O)c1ccc2c(c1)N(C(C)=O)CC(C)O2 (configuration not stated)	SMARCA2 activ 10 | SMARCA2 act conf inactive | GAL4-VP16 Luc inactive
CCCn1nnc(NC(=O)c2sc3ccccc3c2Cl)n1	none
COc1cc(SC)ccc1C(=O)Nc1ccc(C)cc1C	SMARCA2 activ 8.1 | SMARCA2 act conf 13 | GAL4-VP16 Luc 14
